Laboratory results: PubChem BioAssay
The other results are listed elsewhere or left out. Active and inactive are the calls of the source.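 How the source made its calls, unless noted: active means reconfirmed compounds whose average cytotoxicity reaches 50% or more; inactive means the rest.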

How the values were obtained:
[1] = cytotoxicity in PPC-1 cells, confirmation, cytotoxicity control for TRAIL apoptosis potentiator project, cell-based, ATP content luminescence (AID 1447); settings: PPC-1 viability, ATPlite luminescence, overnight; at 5 µM; stronger effect = higher value;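 further: 0% = DMSO-treated cells and 100% = wells holding medium but no cells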
[2] = PMA/ionomycin-induced NF-kB reporter inhibitors, Jurkat retest, confirmation, T-cell NF-kB inhibitor project, cell-based, luminescence, single concentration (AID 435020;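 active means inhibition reaching about 45% at 4 µM in either replicate, limit read from the data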;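 further: plate controls were PMA/ionomycin stimulated DMSO wells for no effect and unstimulated DMSO wells for full effect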); settings: Jurkat NF-kB luciferase, 16 h, at 4 µM, stronger effect = higher value
[3] = target: Sentrin-specific protease 8 (Homo sapiens) (UniProt Q96LD8); assay: SENP8 protease inhibitors, retest, confirmation, biochemical, luminescence, single concentration (AID 488912;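 active means mean inhibition across replicates above about 50%, limit read from the data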); settings: Recombinant SENP8, Z-RLRGG-aminoluciferin luminescence, 60 min; at 12.5 µM; stronger effect = higher value
[4] = target: Sentrin-specific protease 6 (Homo sapiens) (UniProt Q9GZR1); assay: SENP6 protease inhibitors, confirmation, biochemical, luminescence, single concentration (AID 488915;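 active means mean inhibition above about 50% in the one-dose retest, limit read from the data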); settings: recombinant SENP6, Z-RLRGG-aminoluciferin luminescence; at 12.5 µM; stronger effect = higher value
[5] = target: Sentrin-specific protease 7 (Homo sapiens) (UniProt Q9BQF6); assay: SENP7 protease inhibitors, retest, confirmation, biochemical, luminescence, single concentration (AID 488917;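 active means mean inhibition above about 50% in the one-dose retest, limit read from the data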); settings: recombinant SENP7, Z-RLRGG-aminoluciferin luminescence, 40 min; at 12.5 µM; stronger effect = higher value
Caspase-3 (Homo sapiens) = Caspase-3 (Homo sapiens) (UniProt P42574); assay: caspase-3 protease inhibitors, confirmation, selectivity assay for SENP inhibitor project, biochemical, single concentration (AID 488918;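 active means mean inhibition above about 50%, limit read from the data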;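 further: plate controls were enzyme with DMSO for no effect and wells without caspase-3 for full effect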); settings: purified caspase-3, Z-DEVD-aminoluciferin luminescence, 60 min; at 12.5 µM; stronger effect = higher value
[6] = luciferase luminescence interference by compounds, confirmation, artefact control for SENP inhibitor project, biochemical, single concentration, SENP8 reaction pre-completed (AID 488919;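 active means mean inhibition above about 50% when retested at one dose, limit read from the data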;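 further: plate controls were DMSO wells with completed reaction for no effect and substrate without enzyme for full effect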); settings: Pre-incubated SENP8/Z-RLRGG-aminoluciferin, at 12.5 µM, stronger effect = higher value
[7] = inhibition of Brca1/Bard1 split-luciferase complementation, confirmation, counter-screen for Mdm2/MdmX interaction inhibitor project, luminescence, single concentration (AID 504668; call rule not given here); settings: Brca1/Bard1 bimolecular luciferase complementation counterscreen, at 8 µM, stronger effect = higher value
[8] = Peg3 promoter reporter inhibitors, retest, confirmation, cell-based, HeLa, luciferase reporter, single concentration (AID 602417;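 active means at 20 µM dose, 40% or more inhibition averaged across four replicates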); settings: HeLa PEG-Prom luciferase reporter, luminescence, overnight; at 20 µM; stronger effect = higher value
[9] = HIF-2a reporter inhibitor retest, confirmation, luminescence, 786-0 RCC cells (AID 651580;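 active means mean inhibition across four replicates of at least 40 percent at the single tested concentration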); settings: HIF-2a luciferase reporter luminescence, overnight, at 18.8 µM, stronger effect = higher value
[10] = HIF-1a luciferase reporter signal reduction – MiaPaCa-2 cells, single concentration, counter-screen for HIF-2a inhibitor project, confirmation (AID 651589;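 active means mean inhibition of the reporter signal across four replicates at the single tested dose of 50% or more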); settings: MiaPaCa-2 HIF-1a luciferase reporter, desferoxamine, overnight; at 18.8 µM; stronger effect = higher value
PEG-3 [11] = target: PEG-3 (UniProt Q6IN02); assay: Peg3 promoter luciferase inhibitors, potency, dose response, cell-based, HeLa, CREF/GAPDH counter-screen panel (AID 624167); settings: CREF/GAPDH counter-screens; HeLa PEG-Prom luciferase reporter, overnight, run 1, dose range 1, at 100 µM (top of the series) unless noted
PEG-3 [12] = target: PEG-3 (UniProt Q6IN02); assay: as above; settings: CREF/GAPDH counter-screens; HeLa PEG-Prom luciferase reporter, overnight, run 2, dose range 1, at 100 µM (top of the series) unless noted
Rat fibroblasts (CREF) [13] = assay: as above; settings: CREF/GAPDH counter-screens; run 1, dose range 1, at 100 µM (top of the series)
Rat fibroblasts (CREF) [14] = assay: as above; settings: CREF/GAPDH counter-screens; run 2, dose range 1, at 100 µM (top of the series)
[15] = target: Tumor necrosis factor receptor superfamily member 10B (Homo sapiens) (UniProt O14763); assay: caspase-8 TRAIL sensitization, hit retest, confirmation, cell-based, NB7+caspase-8, with/without TRAIL, luminescence panel (AID 651596; in the data active means activity above about 50%); settings: NB7 neuroblastoma + caspase-8, TRAIL sensitization, luminescence viability, with TRAIL, mean of runs, at 10 µM, stronger effect = higher value
[16] = as above; settings: NB7 neuroblastoma + caspase-8, without TRAIL, luminescence viability, without TRAIL, mean of runs, at 10 µM

Chain of Tumor necrosis factor receptor superfamily member 10B (Homo sapiens) (O14763 whole entry, looked up): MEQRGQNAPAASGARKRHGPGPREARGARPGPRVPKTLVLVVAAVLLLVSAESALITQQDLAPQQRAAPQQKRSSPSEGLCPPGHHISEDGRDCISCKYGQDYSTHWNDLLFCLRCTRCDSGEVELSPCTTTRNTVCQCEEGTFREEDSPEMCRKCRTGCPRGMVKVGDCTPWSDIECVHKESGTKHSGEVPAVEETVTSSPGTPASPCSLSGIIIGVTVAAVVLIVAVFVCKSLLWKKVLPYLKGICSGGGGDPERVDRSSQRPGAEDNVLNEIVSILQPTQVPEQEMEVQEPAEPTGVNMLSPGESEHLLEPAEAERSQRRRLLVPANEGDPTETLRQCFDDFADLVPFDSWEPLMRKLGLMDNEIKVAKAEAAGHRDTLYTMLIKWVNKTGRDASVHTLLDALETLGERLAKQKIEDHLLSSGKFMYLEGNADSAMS
Chain of Sentrin-specific protease 8 (Homo sapiens) (Q96LD8 whole entry, looked up): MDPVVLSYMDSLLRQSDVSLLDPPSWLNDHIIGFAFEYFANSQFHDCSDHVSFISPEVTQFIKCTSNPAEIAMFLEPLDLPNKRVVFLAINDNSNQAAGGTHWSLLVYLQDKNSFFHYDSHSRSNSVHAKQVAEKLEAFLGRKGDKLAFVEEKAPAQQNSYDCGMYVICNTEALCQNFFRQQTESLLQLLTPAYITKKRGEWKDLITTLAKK
Chain of Sentrin-specific protease 6 (Homo sapiens) (Q9GZR1 628-1112 limits assumed): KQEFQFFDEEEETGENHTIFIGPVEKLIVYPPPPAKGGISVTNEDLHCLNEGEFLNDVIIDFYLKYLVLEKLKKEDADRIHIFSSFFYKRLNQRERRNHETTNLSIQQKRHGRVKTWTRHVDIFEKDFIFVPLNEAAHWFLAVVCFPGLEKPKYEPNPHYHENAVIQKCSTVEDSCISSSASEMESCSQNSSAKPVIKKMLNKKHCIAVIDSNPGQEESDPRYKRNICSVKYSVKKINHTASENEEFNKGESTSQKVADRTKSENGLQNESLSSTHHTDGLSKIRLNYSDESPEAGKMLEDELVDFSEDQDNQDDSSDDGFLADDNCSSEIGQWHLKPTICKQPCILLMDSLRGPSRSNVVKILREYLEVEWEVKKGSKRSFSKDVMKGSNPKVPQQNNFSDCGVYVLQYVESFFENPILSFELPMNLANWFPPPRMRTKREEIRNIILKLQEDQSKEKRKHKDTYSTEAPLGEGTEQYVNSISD
Chain of Sentrin-specific protease 7 (Homo sapiens) (Q9BQF6 706-1050 limits assumed): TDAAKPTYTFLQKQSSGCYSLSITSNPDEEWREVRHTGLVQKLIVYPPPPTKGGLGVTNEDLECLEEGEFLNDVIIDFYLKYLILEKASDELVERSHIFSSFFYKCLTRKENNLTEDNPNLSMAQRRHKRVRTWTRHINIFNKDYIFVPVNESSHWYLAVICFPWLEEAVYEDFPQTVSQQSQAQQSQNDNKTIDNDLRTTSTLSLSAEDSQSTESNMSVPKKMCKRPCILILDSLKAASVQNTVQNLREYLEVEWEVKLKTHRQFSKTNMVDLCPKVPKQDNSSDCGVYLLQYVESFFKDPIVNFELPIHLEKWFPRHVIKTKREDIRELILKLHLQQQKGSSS
Chain of PEG-3 (Q6IN02 whole entry, looked up): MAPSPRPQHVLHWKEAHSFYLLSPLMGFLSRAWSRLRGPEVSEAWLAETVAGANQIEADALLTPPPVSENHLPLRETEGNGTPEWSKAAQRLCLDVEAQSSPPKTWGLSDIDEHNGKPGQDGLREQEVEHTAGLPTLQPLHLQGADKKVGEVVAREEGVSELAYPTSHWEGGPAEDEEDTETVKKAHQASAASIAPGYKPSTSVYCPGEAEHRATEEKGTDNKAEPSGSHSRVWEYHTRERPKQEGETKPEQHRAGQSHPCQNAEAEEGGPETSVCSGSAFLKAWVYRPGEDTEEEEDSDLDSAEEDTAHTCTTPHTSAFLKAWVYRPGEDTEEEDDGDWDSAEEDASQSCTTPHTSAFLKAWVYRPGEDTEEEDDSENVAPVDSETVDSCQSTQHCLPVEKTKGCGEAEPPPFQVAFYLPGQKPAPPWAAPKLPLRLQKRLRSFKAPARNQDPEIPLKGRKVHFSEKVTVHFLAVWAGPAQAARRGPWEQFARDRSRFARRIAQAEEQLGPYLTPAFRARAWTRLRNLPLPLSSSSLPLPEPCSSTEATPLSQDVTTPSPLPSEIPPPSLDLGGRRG
Chain of Caspase-3 (Homo sapiens) (P42574 28-227 limits assumed): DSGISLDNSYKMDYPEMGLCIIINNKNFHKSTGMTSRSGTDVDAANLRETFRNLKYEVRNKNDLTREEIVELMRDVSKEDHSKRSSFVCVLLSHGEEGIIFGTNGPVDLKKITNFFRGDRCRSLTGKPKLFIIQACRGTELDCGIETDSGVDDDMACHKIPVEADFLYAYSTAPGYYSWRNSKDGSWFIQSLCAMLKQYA

O=C(CSc1nnc(-c2ccc([N+](=O)[O-])cc2)o1)Nc1ccccn1
cytotoxicity [1]: 57% (active)

OCCNc1nc2ccccc2n1-c1ncnc2sc3c(c12)CCC3
cytotoxicity [1]: -17.2% (inactive)

O=C(Nc1ccn(Cc2ccccc2)n1)c1cccc(F)c1
cytotoxicity [1]: 39.6% (inactive)

COc1cccc(/C=C/C(=O)Nc2ccc3c(c2)OCCO3)c1
cytotoxicity [1]: 48.7% (inactive)

Cc1ccc(NC(=O)CS(=O)CC(=O)N(c2ccccc2)C(C)C(=O)NC2CCCC2)cc1 (stereo not drawn)
cytotoxicity [1]: 14.8% (inactive)

COc1ccc(-c2cc(C(=O)NCc3ccco3)no2)cc1OC
cytotoxicity [1]: 17.4% (inactive)

CCOC(=O)c1c(C)[nH]c2c1-c1ccccc1C(=O)C2=O
cytotoxicity [1]: 96.4% (active)

c1ccc2cc3c(NCCN4CCOCC4)ccnc3cc2c1
cytotoxicity [1]: 18% (inactive)

N/C(=N\OC(=O)c1ccc([N+](=O)[O-])cc1)c1ccccn1
cytotoxicity [1]: 11.3% (inactive)

Clc1cccc(-c2nc3nc4ccccc4nc3n2Cc2ccco2)c1
cytotoxicity [1]: -6% (inactive)

COC(=O)c1nc(NC(=O)c2ccc(Cl)cc2)n[nH]1
cytotoxicity [1]: 12.1% (inactive)

Cn1c(C(=O)NCCCN2CCN(c3cccc(Cl)c3)CC2)cc2c(=O)n(C)c3ccccc3c21
cytotoxicity [1]: 15% (inactive)

Cn1c(=O)n(C)c2cc(S(=O)(=O)N3CCCc4ccccc43)ccc21
cytotoxicity [1]: 14.1% (inactive)

CNC(=O)COC(=O)c1cc(-c2ccc(OC)cc2)nc2ccccc12
cytotoxicity [1]: 36.3% (inactive)

CS(=O)(=O)N1CCN(C(=O)c2cc3ccccc3oc2=O)CC1
cytotoxicity [1]: 9.4% (inactive)

O=C(c1ccc(F)cc1)n1c(=S)nc2ccccn21
cytotoxicity [1]: 81.2% (active) | inhibition [2]: -90.8% (inactive) | inhibition [3]: 16.3% (inactive) | inhibition [4]: 14.2% (inactive) | inhibition [5]: 50.1% (active) | inhibition (Caspase-3 (Homo sapiens)): 19.5% (inactive) | inhibition [6]: -9.8% (inactive)

C=CCn1c(C)cc(C2=NNC(=NCC)SC2)c1C
cytotoxicity [1]: 88% (active) | inhibition [2]: 67.5% (active) | inhibition [3]: -3.3% (inactive) | inhibition [4]: 1% (inactive) | inhibition [5]: 8% (inactive) | inhibition (Caspase-3 (Homo sapiens)): 1.7% (inactive) | inhibition [6]: -1% (inactive) | inhibition [7]: 24.4% (active) | inhibition [8]: 95.2% (active) | inhibition [9]: 98.7% (active) | inhibition [10]: 104% (active) | inhibition (PEG-3 [11]): 99.4% | inhibition (PEG-3 [12]): 98.1% | inhibition (Rat fibroblasts (CREF) [13]): 98.4% | inhibition (Rat fibroblasts (CREF) [14]): 98.1% | activity [15]: 93.8% | activity [16]: 90.7%

O=C(Nc1cccc(O)c1)c1ccc(C(=O)c2ccccc2)o1
cytotoxicity [1]: 18.6% (inactive)

CS(=O)(=O)N(CC(=O)N1CCOCC1)c1ccc2c3c(cccc13)CC2
cytotoxicity [1]: -7.5% (inactive)

COc1ccc(C(=O)/C=C/Nc2ccccn2)cc1
cytotoxicity [1]: 76.8% (active) | inhibition [2]: -78.9% (inactive) | inhibition [3]: 97.4% (active) | inhibition [4]: 98% (active) | inhibition [5]: 102% (active) | inhibition (Caspase-3 (Homo sapiens)): 97% (active) | inhibition [6]: 96.4% (active) | inhibition [8]: 57.9% (active) | inhibition [9]: 80.7% (active) | inhibition [10]: 79.7% (active) | inhibition (PEG-3 [11]): 95.5% | inhibition (PEG-3 [12]): 94.2% | inhibition (Rat fibroblasts (CREF) [13]): 96.2% | inhibition (Rat fibroblasts (CREF) [14]): 96.7% | activity [15]: 81.4% | activity [16]: 68.6%

COc1ccc(-c2cc(C(=O)n3cnc4ccccc43)c3ccccc3n2)cc1
cytotoxicity [1]: 33.1% (inactive)

Cc1ccc(-n2nc3cc(C)c(NC(=O)c4cccnc4)cc3n2)cc1
cytotoxicity [1]: 34.7% (inactive)

Cc1cc(C)nc(Nc2n[nH]c(-c3ccccc3N)n2)n1
cytotoxicity [1]: 37.6% (inactive)

CCOc1cc(N2CCOCC2)c(OCC)cc1NC(=O)c1cc(C)nc2ccccc12
cytotoxicity [1]: -9.1% (inactive)

O=C(NCC12CC3CC(C1)CC(CNC(=O)N1CCCC1)(C3)C2)N1CCCC1
cytotoxicity [1]: -1.2% (inactive)

COc1cc(NS(=O)(=O)c2ccc(NC(C)=O)cc2)cc(OC)c1
cytotoxicity [1]: -8.5% (inactive)

O=C(CN1C(=O)c2ccccc2S1(=O)=O)N1CCc2ccccc21
cytotoxicity [1]: 46.8% (inactive) | inhibition [2]: 34.6% (inactive) | inhibition [9]: 94.3% (active) | inhibition [10]: 96% (active)

CNC(=O)CSc1nnc(CCc2ccccc2)n1-c1ccccc1
cytotoxicity [1]: 0.9% (inactive)

CCOc1ccc(-c2ccc(SCC(=O)N3CCOCC3)nn2)cc1
cytotoxicity [1]: 57.7% (active)

CCOC(=O)C1C(=O)OC2(CCCC2)C1C(=O)OCC (stereo not drawn)
cytotoxicity [1]: -4.2% (inactive)

Cc1nc(-c2ccc(Cl)cc2)sc1C(=O)NN
cytotoxicity [1]: 57.2% (active)

COc1ccc(C2C(C#N)=C(/N=C/N3CCOCC3)OC3=C2C(=O)CC(C)(C)C3)cc1OC (stereo not drawn)
cytotoxicity [1]: 2.1% (inactive)

CCCCCCCCn1c2c(c(=N)c3c1CCC3)CCCC2
cytotoxicity [1]: 42.7% (inactive) | inhibition [2]: 75.5% (active)

O=C(O)c1ccc(N/N=C/c2cn(-c3ccccc3)nc2-c2cccs2)cc1
cytotoxicity [1]: 85.2% (active) | inhibition [2]: -14.3% (inactive) | activity [15]: 77.9% | activity [16]: 73.7%

CCCC(=O)Nc1nnc(CC(=O)OCC)s1
cytotoxicity [1]: -5.4% (inactive)

CC(Nc1nc(N2CCCC2)nc2ccccc12)c1ccccc1 (stereo not drawn)
cytotoxicity [1]: 8.3% (inactive)

Cc1cc2c(=O)n(C)c(SCC(=O)c3cc4ccccc4o3)nc2s1
cytotoxicity [1]: -5.6% (inactive)

O=C(O)CCCC(=O)Nc1ccccc1-n1ccnc1
cytotoxicity [1]: -3.3% (inactive)

CCOc1ccc(NC(=O)NNC(=O)c2ccc(Cl)cc2Cl)cc1
cytotoxicity [1]: -11.6% (inactive)

Clc1ccc(-c2cc(-c3ccccn3)on2)c(Cl)c1
cytotoxicity [1]: 89.7% (active) | inhibition [3]: 94.7% (active) | inhibition [4]: 95.8% (active) | inhibition [5]: 102% (active) | inhibition (Caspase-3 (Homo sapiens)): 94.9% (active) | inhibition [6]: 32.9% (inactive)

CC(=O)Nc1ccc(Nc2c3ccccc3nc3ccccc23)cc1
inhibition [2]: 26.9% (inactive)

CCN(CC)c1ccc(/C=N/NC(=O)c2cnccn2)c(O)c1
inhibition [2]: -7.5% (inactive)

Cc1cccc(NS(=O)(=O)c2ccc(-c3cnc(C4CC4)o3)cc2)c1
inhibition [2]: 53.5% (active)

COc1ccc(-c2nc(-c3ccccc3)no2)c(OC)c1
cytotoxicity [1]: 69.6% (active) | inhibition [3]: 97.4% (active) | inhibition [4]: 100% (active) | inhibition [5]: 103% (active) | inhibition (Caspase-3 (Homo sapiens)): 98.1% (active) | inhibition [6]: 98.1% (active) | activity [15]: 82.3% | activity [16]: 80.7%

COc1cccc(/C=C/c2ccc3ccccc3n2)c1OC(C)=O
cytotoxicity [1]: 74.4% (active) | activity [15]: 67.2% | activity [16]: 60.8%
